The values below come from PubChem BioAssay (NCATS).

The nature of test [1]: Primary qHTS for inhibitors of nuclear receptor binding SET domain protein 2 (NSD2) in an RCH-ACV wild type WT cells (2C) (AID 1645877; note: nearly all actives have a fitted effect of over 70% in size; note: potency is the fitted concentration of half-maximal effect; for activity change, negative = cell killing: % is set by controls: 0 for no effect and ±100 for the full control effect). (Quantitative high-throughput screening tests each substance at several concentrations.)
Test [2] concerns the target Glutathione peroxidase 1 (Homo sapiens) (UniProt P07203). The test can be described thus: Primary qHTS Assay for Inhibitors of Recombinant Selenoprotein Glutathione Peroxidase 1 (GPX1) (AID 1845191). For activity, negative = inhibition: % is set by controls: 0 for no effect and ±100 for the full control effect. Note: nearly all actives have a fitted effect of over 65% in size. In a few lines: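 GPX1 10 nM, GR 100 nM, GSH 1 mM, NADPH 0.5 mM, CHP 0.5 mM (final). 30-min cpd preincubation, RT. Ex340/Em450 read t=0, t=15 min.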
Test [3] addresses Phospholipid hydroperoxide glutathione peroxidase GPX4 (Homo sapiens) (UniProt P36969). Nature of the test: Primary qHTS Assay for Inhibitors of Recombinant Selenoprotein Glutathione Peroxidase 4 (GPX4) (AID 1845192). For activity change, negative = inhibition: series mostly up to about 50 µM; % is set by controls: 0 for no effect and ±100 for the full control effect. Note: nearly all actives have a fitted effect of over 65% in size. In a few lines: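 qHTS, GR-coupled: GPX4 200 nM + cpd 30 min RT → GSH 1 mM, NADPH 0.5 mM, GR 100 nM → CHP 0.5 mM start; fluor 340/450 at t0 and t15 min; no-enzyme wells as control.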

The target in test [4] is Luciferin 4-monooxygenase (Photinus pyralis) (UniProt P08659). The test can be described thus: Primary firefly luciferase (FLuc) qHTS assay for identification of artifact compounds. (AID 1845220).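 For activity change, negative = inhibition: series mostly up to about 54 µM; plate controls were DMSO vehicle for no effect and no enzyme for full effect.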 Note: nearly all actives have a fitted effect of over 60% in size. Note: potency is the fitted concentration of half-maximal effect. In a few lines: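 In this counter-screen for luciferase artifacts, test compounds met substrate (10 uM each luciferin and ATP) before 10 nM enzyme started the reaction. Light output was measured 5 min later.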

The subject of test [5] is Nanoluciferase (engineered Oplophorus gracilirostris luciferase). Nature of the test: Primary Nanoluciferase (NLuc) qHTS assay for identification of artifact compounds. (AID 1845222).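 Note: NLuc secreted into diluted conditioned medium of S16 cells; series mostly up to about 54 µM.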 In a few lines:
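Using secreted nanoluciferase in S16 culture medium (0.22 um filtered, 1:55 dilution), compounds were preincubated 15 min at RT. Signal was generated with Nano-Glo reagent (1:100) over 5 min.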

Test [6] is described as follows: Primary redox qHTS assay for identification of artifact compounds. (AID 1845223).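 Note: 0% = DMSO and 100% = reference compound.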 In a few lines: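 Redox-cycling detection via DTT (250 uM final) oxidation coupled to Amplex Red (25 uM)/HRP (250 mU/mL) in HBSS. 15 min preincubation plus 30 min after DTT, room temperature. Ex/Em 525/598 nm; 4-parameter Hill fit against DMSO and 10 uM DA3003.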

Unmarked numbers belong to inactive results. Inconclusive results are not listed. The source made the active and inactive calls. Calls come from the whole dose curve; as a rule, active = well fitted curve in the direction sought with a large enough effect; inconclusive = small, poorly fitted or top-dose-only effect, or another doubt; inactive = no such curve, though single readings can be large; an effect the other way counts as inactive or inconclusive.

Chain of Glutathione peroxidase 1 (Homo sapiens) (P07203 whole entry, looked up): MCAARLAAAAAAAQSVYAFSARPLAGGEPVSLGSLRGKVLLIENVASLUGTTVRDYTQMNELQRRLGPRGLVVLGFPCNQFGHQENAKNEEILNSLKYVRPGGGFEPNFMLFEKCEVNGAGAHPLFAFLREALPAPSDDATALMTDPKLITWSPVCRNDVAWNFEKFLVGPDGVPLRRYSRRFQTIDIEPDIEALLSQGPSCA
Chain of Phospholipid hydroperoxide glutathione peroxidase GPX4 (Homo sapiens) (P36969 whole entry, looked up): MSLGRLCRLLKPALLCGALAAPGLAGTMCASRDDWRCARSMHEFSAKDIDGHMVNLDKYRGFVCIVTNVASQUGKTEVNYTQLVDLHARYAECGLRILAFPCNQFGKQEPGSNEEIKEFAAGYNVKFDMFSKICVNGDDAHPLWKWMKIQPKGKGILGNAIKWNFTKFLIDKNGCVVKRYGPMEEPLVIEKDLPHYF

Take `CC1=CC(=O)C(=C(C)C)CC2C1CCC2(C)O` (stereo unspecified): the Potency entry in test [1], in test [2], in test [3], in test [4] and in test [5] was “inactive” throughout.
For the molecule `C/C=C/C=C/C(O)=C1\C(O)=C(C)C(=O)[C@@]2(C)OC(=O)[C@@](C)(NC(=O)/C=C/C(=O)O)[C@@H]12`, the Potency entry in test [1], in test [2], in test [3], in test [4], in test [5] and in test [6] was “inactive” in each case.
With `Cc1onc(C(=O)N2CCN(C(c3ccc(Cl)cc3)c3ccc(Cl)cc3)CC2)c1[N+](=O)[O-]`, in test [1], the Potency was 0.145 µM (active). In addition, the Potency result in test [2], in test [3], in test [4], in test [5] and in test [6] was “inactive” in each case.
As to `C/C=C/c1ccc2oc(-c3ccc(O)c(OC)c3)c(C)c2c1`, the Potency is 16.3 µM (active) in test [1] and 26.9 µM (active) in test [4]. Also, the Potency entry in test [2], in test [3], in test [5] and in test [6] was “inactive” each time.
For the molecule `CC1OC(OC2C(OC3C(O[C@H]4CC[C@@]5(C)C(CC[C@]6(C)C5C(=O)C=C5C7CC(C)(C)CC(O)[C@]7(C)CC[C@]56C)C4(C)C)OC(C(=O)O)C(O)C3O)OCC(O)C2O)C(O)C(O)C1O` (stereo partly specified), the activity change, negative = cell killing in test [1] is 0.842% [at 9.23 µM]. Moreover, the Potency entry in test [2] and in test [3] was “inactive” in each case. Moreover, the activity change, negative = inhibition in test [4] was 2.88% [at 11.6 µM]. For the same molecule, the activity, negative = inhibition in test [5] is -14.3% [at 11.6 µM]. Besides, the redox activity (% of DA3003) in test [6] was 2.04% [at 11.5 µM].
Turning to `CC(C)(C)c1ccc(S(=O)(=O)Nc2ccc(Cl)cc2C(=O)c2cc[n+]([O-])cc2)cc1`, the Potency entry in test [1], in test [2], in test [3], in test [4], in test [5] and in test [6] was “inactive” in each case.
As for `COc1cc(Nc2nc3c(s2)CCCC3c2ccc(F)cc2)ccc1-n1cnc(C)c1` (stereo unspecified), in test [1], the Potency is 10.3 µM (active). The Potency entry in test [2], in test [3], in test [4], in test [5] and in test [6] was “inactive” each time.
As to `COC1C(CO)OC(n2cnc3c(=O)[nH]cnc32)C1O` (stereo unspecified), the Potency result in test [1], in test [2], in test [3], in test [4], in test [5] and in test [6] was “inactive” each time.
For `CCCCOC(=O)NC(=O)C1c2ccccc2Oc2ccccc21`, the Potency result in test [1], in test [2], in test [3], in test [4], in test [5] and in test [6] was “inactive” throughout.
For `CC(C)C1=CC2C(CC[C@]2(C)O)[C@](C)(O)CC1` (stereo partly specified), the Potency entry in test [1], in test [2], in test [3], in test [4], in test [5] and in test [6] was “inactive” throughout.
As for `C[C@@H]1C(=O)O[C@H](C)[C@H]1CC(=O)[C@](C)(O)[C@H]1CC[C@@]2(O)C3=CC(=O)[C@@H]4C[C@@H](O)[C@@H](O)C[C@]4(C)C3CC[C@]12C` (stereo partly specified), the Potency entry in test [1], in test [2], in test [3], in test [4], in test [5] and in test [6] was “inactive” throughout.
On to `C=CC1(C)C=C2C(=O)OC(=O)C3=C(CCCC3(C)C)C2(O)CC1` (stereo unspecified), for which the Potency entry in test [1], in test [2], in test [3], in test [4], in test [5] and in test [6] was “inactive” each time.
For `CC1=CC(=O)CC2C1(O)CCC(C)C21CC(c2ccoc2)OC1=O` (stereo unspecified), the Potency result in test [1], in test [2], in test [3], in test [4], in test [5] and in test [6] was “inactive” throughout.
Take `Cc1cc(O)cc(O[C@@H]2O[C@H](CO)[C@@H](O)[C@H](O)[C@H]2O)c1`: the Potency entry in test [1], in test [2], in test [3], in test [4], in test [5] and in test [6] was “inactive” throughout.
For `CC[C@H]1OC(=O)[C@H](C)[C@@H](O[C@H]2C[C@@](C)(OC)[C@@H](O)[C@H](C)O2)[C@H](C)[C@@H](O[C@@H]2O[C@H](C)C[C@H](N(C)C)[C@H]2O)[C@](C)(O)C[C@@H](C)C(=O)[C@H](C)[C@H]2OC(=O)O[C@@]21C`, the Potency entry in test [1], in test [2], in test [3], in test [4], in test [5] and in test [6] was “inactive” each time.
On to `O=C(OC1C=C(CO)C2C(OC3OC(CO)C(O)C(O)C3O)OC=CC12)c1ccc(O)cc1` (stereo unspecified), for which the Potency result in test [1], in test [2], in test [3], in test [4], in test [5] and in test [6] was “inactive” each time.
Regarding `CC(=O)c1ccc2c(c1)C(O)C(C(C)(C)O)O2` (stereo unspecified), the Potency result in test [1], in test [2], in test [3], in test [4], in test [5] and in test [6] was “inactive” in each case.
As for `Nc1nc(Nc2ccc(S(N)(=O)=O)cc2)n(C(=S)Nc2c(F)cccc2F)n1`, the Potency entry in test [1], in test [2], in test [3], in test [4], in test [5] and in test [6] was “inactive” in each case.
Consider `COC(=O)CC(C)(O)CC(=O)OCc1ccc(O[C@@H]2O[C@H](CO)[C@@H](O)[C@H](O)[C@H]2O)cc1` (stereo partly specified), for which the Potency entry in test [1], in test [2], in test [3], in test [4], in test [5] and in test [6] was “inactive” throughout.
With `O=C1CCC=CC1(O)C(=O)OCc1ccccc1O[C@@H]1O[C@H](CO)[C@@H](O)[C@H](O)[C@H]1O` (stereo partly specified), the Potency in test [1] is 5.02 µM (active). The Potency result in test [2], in test [3], in test [4], in test [5] and in test [6] was “inactive” in each case.
On to `COc1cc(O)cc(/C=C/c2ccc(O[C@@H]3O[C@H](CO)[C@@H](O)[C@H](O)[C@H]3O)cc2)c1`, for which, in test [1], the Potency is 7.96 µM (active). Also, the Potency entry in test [2], in test [3], in test [4], in test [5] and in test [6] was “inactive” each time.
For the molecule `CC1=C2C[C@H]3O[C@@]3(C)CCC3O[C@@]3(C)C[C@@]2(O)OC1=O` (stereo partly specified), the Potency result in test [1], in test [2], in test [3], in test [4], in test [5] and in test [6] was “inactive” in each case.
